Measured values from PubChem BioAssay (NCATS).
Several values for one entry are separate records, joined by “and”; a condition that tells them apart may be missing. Identical values can stand only once. Records with an inconclusive call do not appear. Activity calls are given as the source filed them. Unless noted, calls come from the whole dose curve; as a rule, active = well fitted curve in the direction sought with a large enough effect; inconclusive = small, poorly fitted or top-dose-only effect, or another doubt; inactive = no such curve, though single readings can be large; an effect the other way counts as inactive or inconclusive.

Experiments:
[1] = Cell Viability - NIH 3T3 (AID 541); conditions: NIH 3T3 cell viability, qHTS; activity change, negative = cytotoxicity: at 92.2 µM (top of the series);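 note: cells exposed to compound for 40 hours; plate controls were DMSO alone for no effect and tamoxifen positive control for full effect; nearly all actives have a fitted effect of over 25% in size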
Method in brief: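 Cells seeded at 1000/well, rested 5 hr at 37 °C, then dosed and incubated 40 hr at 37 °C. CellTiter-Glo added, 20 min room temperature, luminescence read. AC50 by Hill fit.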

[2] = Cell Viability - LYMP2-001 (AID 921);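 note: 0% = DMSO only and full inhibition = tetraoctylammonium bromide control wells; nearly all actives have a fitted effect of over 70% in size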
Method in brief: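 A lymphoblastoid cell line of human origin was treated with library compounds across a concentration series for 24 hours, and viable cell number was estimated from ATP-driven luciferase light output. Hill modeling gave AC50.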

[3] = Cell Viability - LYMP2-005 (AID 967);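 note: plate controls were DMSO only for no effect and 92 µM tetraoctylammonium bromide control for full effect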
Method in brief: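 Luciferase-based ATP quantitation served as the viability measure in human lymphoblastoid LYMP2-005 cells exposed to test compounds for 24 h at 37 C in complete culture medium. Potency (AC50) was obtained by fitting concentration-response curves with the Hill equation.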

[4] = Cell Viability - LYMP2-010 (AID 981); note: % is set by controls: 0 for no effect and ±100 for the full control effect; nearly all actives have a fitted effect of over 55% in size
Method in brief: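 Steps: seed 2500 LYMP2-010 cells per well; incubate 5 hr at 37 C; add compound; incubate 24 hr at 37 C; add CellTiter-Glo, wait 30 min at room temperature; read luminescence. Concentration-response fitted to Hill equation for AC50.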

[5] = Cell Viability - LYMP2-020 (AID 986);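 note: plate controls were DMSO only for no effect and tetraoctylammonium bromide at 92 µM for full effect; nearly all actives have a fitted effect of over 55% in size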
Method in brief: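 Seed 2500 cells per well and incubate 5 hr at 37 C. Add compounds at a concentration series and incubate 24 hr at 37 C. Add CellTiter-Glo, wait 30 min at RT, read luminescence, and fit a Hill curve for AC50.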

[6] = molecular target: Glucocorticoid receptor (Homo sapiens) (UniProt P04150); assay: qHTS assay for small molecule agonists of glucocorticoid receptor signaling (AID 588532; active = well fitted curve in the direction sought with a large enough effect in the signal ratio, with a control signal flat; the % refers to the signal ratio;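 note: 100% = dexamethasone at 0.1 µM and 0% = DMSO only wells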); conditions: HeLa MMTV-bla, beta-lactamase ratio, agonist, 18 h; stronger effect = higher value; percent of dexamethasone control, DMSO zero
Method in brief: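 Quantitative HTS using CellSensor MMTV-bla HeLa cells in charcoal/dextran-treated serum; compounds tested up to 92 uM. After 18 h at 37 C, CCF4 dye reported reporter induction.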

[7] = molecular target: Glucocorticoid receptor (Homo sapiens) (UniProt P04150); assay: qHTS assay for small molecule antagonists of glucocorticoid receptor signaling (AID 588533; active = well fitted inhibition curve with a large enough effect in the signal ratio, with a control signal flat, not every such curve was filed as active; the % refers to the signal ratio;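 note: cells stimulated with 2 nM dexamethasone as agonist; % is set by controls: 0 for no effect and ±100 for the full control effect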)
Method in brief: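 Antagonist-mode qHTS: compound titrations added to GRE-bla HeLa cells, then dexamethasone 2 nM final; 18 h, 37 C. CCF4 FRET fluorescence normalized to dexamethasone and DMSO; IC50 from Hill fit.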

[8] = molecular target: Peroxisome proliferator-activated receptor delta (Homo sapiens) (UniProt Q03181); assay: qHTS assay for small molecule agonists of peroxisome proliferator-activated receptor delta signaling (AID 588534; calls by dose curve;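 note: 0% = DMSO basal wells and 100% = positive control agonist at 10 µM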)
Method in brief: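 Agonist-mode qHTS; reporter cells, 5 hrs 37 C pre-incubation; compound titration, 18 hrs 37 C; CCF4 dye, 2 hrs RT; fluorescence read. EC50/efficacy via Hill fit.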

[9] = qHTS assay for small molecule antagonists of peroxisome proliferator-activated receptor delta signaling (AID 588535; active = well fitted inhibition curve with a large enough effect in the signal ratio, with a control signal flat, not every such curve was filed as active; the % refers to the signal ratio;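 for max response: cells co-treated with a PPAR-delta agonist as stimulator during compound exposure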); conditions: HEK293T PPARd-UAS-bla, beta-lactamase FRET ratio, 18 h; 460 nm channel
Method in brief: (§1)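 Titrations were run on PPAR-delta-UAS-bla HEK293T cells in charcoal/dextran-stripped serum, incubated 18 h at 37 C. CCF4 fluorescence (460/530 nm) after 2 h RT; Hill equation yields IC50 and maximal response.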

[10] = molecular target: Peroxisome proliferator-activated receptor delta (Homo sapiens) (UniProt Q03181); assay: as above
Method in brief: as §1

[11] = molecular target: Thyroid hormone receptor beta (Homo sapiens) (UniProt P10828); assay: qHTS assay for small molecule agonists of thyroid hormone receptor beta signaling (AID 588545; calls by dose curve)
Method in brief: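 Agonist-mode beta-lactamase reporter assay, HEK 293 cells, 2% charcoal/dextran FBS; cells plated 4 hrs, compound 18 hrs at 37 C, CCF4 2 hrs RT. Normalized to 10 nM T3 (100%) and DMSO (0%); Hill fit gives EC50, efficacy.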

[12] = qHTS assay for small molecule agonists of the antioxidant response element (ARE) signaling pathway (AID 651741; active = well fitted activation curve with a large enough effect in the signal ratio; the % refers to the signal ratio; note: potency is the fitted concentration of half-maximal effect; for activation: % of control where 0% means no effect)
Method in brief: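 Beta-lactamase reporter under ARE control in HepG2 cells, 2,000 per well, was induced by 16 h compound treatment at 37 C. Read-out was fluorescence from LiveBLAzer B/G FRET substrate after 2 h at room temperature.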

[13] = qHTS assay for small molecule activators of the nuclear factor-kappa B (NF-kB) signaling pathway (AID 651749; active = well fitted activation curve with a large enough effect in the signal ratio; the % refers to the signal ratio; note: % of control where 0% means no effect); conditions: NF-kB-bla ME-180 cells, beta-lactamase FRET ratio, 16 h; stronger effect = higher value
Method in brief: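 Activation measured after 16 hr compound treatment at 37C, 5% CO2, of 2,000 ME-180 cells/well stably expressing an NF-kB response element–driven beta-lactamase reporter, via FRET-disruption fluorescence.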

[14] = qHTS assay for environmental chemicals that activate the Aryl hydrocarbon Receptor (AhR) signaling pathway (AID 651777); conditions: 1A2-DRE human hepatoma cells, luciferase, 24 h; activation: stronger effect = higher value; note: % of control where 0% means no effect; nearly all actives have a fitted effect of over 15% in size
Method in brief: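 Following a 24 hr incubation with test chemicals at 37 C and 5% CO2, 1A2-DRE human hepatoma cells received One-Glo reagent; after 30 min at room temperature, luciferase output reflected CYP1A2 induction via AhR.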

[15] = molecular target: Estrogen receptor (Homo sapiens) (UniProt P03372); assay: qHTS assay for small molecule antagonists of estrogen receptor alpha signaling (AID 588513; active = well fitted curve in the direction sought with a large enough effect in the signal ratio, with a control signal flat, not every such curve was filed as active; the % refers to the signal ratio; note: % is set by controls: 0 for no effect and ±100 for the full control effect)
Method in brief: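 Antagonist-mode qHTS in ER-alpha-UAS-bla HEK 293 cells: compound titration, 0.5nM estradiol for 18 h, CCF4 fluorescence, Hill-derived IC50.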

[16] = Cell Viability - H-4-II-E (AID 543);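 note: cells exposed to compound for 40 hours; % is set by controls: 0 for no effect and ±100 for the full control effect; nearly all actives have a fitted effect of over 35% in size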
Method in brief: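 Cells seeded at 1500 per well and rested 5 hr; compounds added; 40 hr incubation at 37 °C; CellTiter-Glo added, 20 min at room temperature; luminescence read. Hill-equation fits gave AC50.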

[17] = molecular target: Peroxisome proliferator-activated receptor gamma (Homo sapiens) (UniProt P37231); assay: qHTS assay for small molecule antagonists of peroxisome proliferator-activated receptor gamma signaling (AID 588537; active = well fitted inhibition curve with a large enough effect in the signal ratio, with a control signal flat, not every such curve was filed as active; the % refers to the signal ratio;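 note: reporter cells co-stimulated with 50 nM rosiglitazone agonist during compound treatment; % of control where 0% means no effect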)
Method in brief: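 Antagonist-mode β-lactamase reporter screen run as a titration series. HEK293 PPARγ-UAS-bla cells are stimulated with rosiglitazone (50 nM final) for 16 h, then CCF4 is read at 460/530 nm. Data are scaled between DMSO and rosiglitazone and fitted to the Hill equation.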

[18] = molecular target: Vitamin D3 receptor (Homo sapiens) (UniProt P11473); assay: qHTS assay for small molecule agonists of vitamin D receptor signaling (AID 588543; calls by dose curve;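 note: 0% = DMSO basal and 100% = reference agonist control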)
Method in brief: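 Measured: β-lactamase reporter activity (CCF4, 405 nm excitation, 460/530 nm emission) in HEK293T VDR-UAS-bla cells after 16 h compound exposure at 37 °C. Normalization against 50 nM 1α,25-dihydroxyvitamin D3 and DMSO; Hill-fit EC50.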

[19] = qHTS assay for small molecule activators of the p53 signaling pathway (AID 651743; active = well fitted activation curve with a large enough effect in the signal ratio, not every such curve was filed as active; the % refers to the signal ratio; note: % of control where 0% means no effect); conditions: HCT-116 p53RE-bla, beta-lactamase FRET ratio, 16 h; activation: stronger effect = higher value
Method in brief: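 After 16 hours compound treatment at 37 C, HCT-116 cells stably expressing p53RE-driven beta-lactamase were loaded with LiveBLAzer B/G FRET substrate for 2 hours at room temperature. Fluorescence intensity served as the p53 activation read-out.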

[20] = molecular target: Bile acid receptor (Homo sapiens) (UniProt Q96RI1); assay: qHTS assay for small molecule agonists of farnesoid X receptor signaling (AID 588527; calls by dose curve;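 note: 0% = vehicle basal and 100% = reference agonist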); conditions: HEK293T FXR-UAS-bla, beta-lactamase ratio, 16 h; stronger effect = higher value
Method in brief: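 Read-out: beta-lactamase reporter fluorescence with CCF4 substrate in GeneBLAzer FXR-UAS-bla HEK293T cells, after 16 h compound exposure at 37 C. Response scaled between DMSO basal (0%) and chenodeoxycholic acid at 100 uM (100%).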

Chain of Glucocorticoid receptor (Homo sapiens) (P04150 whole entry, looked up): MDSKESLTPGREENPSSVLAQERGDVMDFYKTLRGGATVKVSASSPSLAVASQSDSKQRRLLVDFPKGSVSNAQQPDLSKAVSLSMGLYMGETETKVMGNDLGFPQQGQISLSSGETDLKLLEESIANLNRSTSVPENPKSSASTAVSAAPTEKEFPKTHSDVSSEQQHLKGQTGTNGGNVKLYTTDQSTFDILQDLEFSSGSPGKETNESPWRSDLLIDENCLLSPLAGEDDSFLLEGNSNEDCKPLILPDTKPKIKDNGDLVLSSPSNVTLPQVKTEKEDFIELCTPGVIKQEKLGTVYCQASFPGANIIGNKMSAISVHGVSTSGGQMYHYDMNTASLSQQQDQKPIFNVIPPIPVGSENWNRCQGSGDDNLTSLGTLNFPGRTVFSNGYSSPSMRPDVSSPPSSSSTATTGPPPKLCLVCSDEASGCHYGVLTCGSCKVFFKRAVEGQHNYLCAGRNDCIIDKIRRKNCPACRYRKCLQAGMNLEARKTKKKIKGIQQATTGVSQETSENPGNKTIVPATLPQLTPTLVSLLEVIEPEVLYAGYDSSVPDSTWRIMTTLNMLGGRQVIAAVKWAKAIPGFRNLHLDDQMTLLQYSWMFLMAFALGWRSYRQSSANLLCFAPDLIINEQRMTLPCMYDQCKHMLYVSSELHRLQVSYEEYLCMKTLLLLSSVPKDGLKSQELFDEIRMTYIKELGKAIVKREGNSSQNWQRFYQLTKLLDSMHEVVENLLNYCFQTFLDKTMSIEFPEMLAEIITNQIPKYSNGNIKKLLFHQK
Chain of Peroxisome proliferator-activated receptor gamma (Homo sapiens) (P37231 whole entry, looked up): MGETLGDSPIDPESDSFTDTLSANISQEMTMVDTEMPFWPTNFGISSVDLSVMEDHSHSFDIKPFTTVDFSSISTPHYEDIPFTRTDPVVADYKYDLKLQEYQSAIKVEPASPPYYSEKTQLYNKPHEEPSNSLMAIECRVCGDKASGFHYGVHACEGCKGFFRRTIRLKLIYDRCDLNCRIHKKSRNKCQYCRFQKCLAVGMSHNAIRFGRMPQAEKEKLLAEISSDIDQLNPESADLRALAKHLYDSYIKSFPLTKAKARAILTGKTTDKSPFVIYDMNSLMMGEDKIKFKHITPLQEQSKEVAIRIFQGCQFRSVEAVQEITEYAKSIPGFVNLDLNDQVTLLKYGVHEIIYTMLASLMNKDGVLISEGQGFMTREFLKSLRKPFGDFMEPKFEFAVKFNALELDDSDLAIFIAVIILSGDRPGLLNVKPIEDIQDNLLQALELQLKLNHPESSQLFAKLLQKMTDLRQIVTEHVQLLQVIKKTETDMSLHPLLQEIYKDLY
Chain of Thyroid hormone receptor beta (Homo sapiens) (P10828 whole entry, looked up): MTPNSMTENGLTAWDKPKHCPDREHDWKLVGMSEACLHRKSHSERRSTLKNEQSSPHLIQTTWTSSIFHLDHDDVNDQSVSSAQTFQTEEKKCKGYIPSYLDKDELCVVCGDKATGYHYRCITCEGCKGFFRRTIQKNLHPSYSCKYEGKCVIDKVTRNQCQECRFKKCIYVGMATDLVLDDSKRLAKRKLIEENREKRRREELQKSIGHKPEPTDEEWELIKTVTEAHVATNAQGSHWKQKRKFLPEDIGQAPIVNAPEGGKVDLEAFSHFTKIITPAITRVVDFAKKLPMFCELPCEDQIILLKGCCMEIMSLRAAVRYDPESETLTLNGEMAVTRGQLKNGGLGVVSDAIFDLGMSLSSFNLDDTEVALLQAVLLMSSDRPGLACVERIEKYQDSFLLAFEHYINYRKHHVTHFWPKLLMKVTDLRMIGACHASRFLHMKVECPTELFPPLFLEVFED
Chain of Peroxisome proliferator-activated receptor delta (Homo sapiens) (Q03181 whole entry, looked up): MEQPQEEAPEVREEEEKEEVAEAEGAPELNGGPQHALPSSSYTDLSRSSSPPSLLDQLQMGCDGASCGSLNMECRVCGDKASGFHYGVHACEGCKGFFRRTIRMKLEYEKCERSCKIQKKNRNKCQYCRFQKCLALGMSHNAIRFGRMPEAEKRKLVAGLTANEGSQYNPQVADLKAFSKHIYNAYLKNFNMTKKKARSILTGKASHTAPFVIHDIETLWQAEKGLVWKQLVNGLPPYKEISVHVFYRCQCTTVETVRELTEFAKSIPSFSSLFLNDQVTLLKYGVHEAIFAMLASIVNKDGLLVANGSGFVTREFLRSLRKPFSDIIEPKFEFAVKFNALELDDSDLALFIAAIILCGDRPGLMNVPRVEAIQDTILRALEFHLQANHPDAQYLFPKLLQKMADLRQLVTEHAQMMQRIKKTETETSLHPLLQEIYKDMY
Chain of Bile acid receptor (Homo sapiens) (Q96RI1 whole entry, looked up): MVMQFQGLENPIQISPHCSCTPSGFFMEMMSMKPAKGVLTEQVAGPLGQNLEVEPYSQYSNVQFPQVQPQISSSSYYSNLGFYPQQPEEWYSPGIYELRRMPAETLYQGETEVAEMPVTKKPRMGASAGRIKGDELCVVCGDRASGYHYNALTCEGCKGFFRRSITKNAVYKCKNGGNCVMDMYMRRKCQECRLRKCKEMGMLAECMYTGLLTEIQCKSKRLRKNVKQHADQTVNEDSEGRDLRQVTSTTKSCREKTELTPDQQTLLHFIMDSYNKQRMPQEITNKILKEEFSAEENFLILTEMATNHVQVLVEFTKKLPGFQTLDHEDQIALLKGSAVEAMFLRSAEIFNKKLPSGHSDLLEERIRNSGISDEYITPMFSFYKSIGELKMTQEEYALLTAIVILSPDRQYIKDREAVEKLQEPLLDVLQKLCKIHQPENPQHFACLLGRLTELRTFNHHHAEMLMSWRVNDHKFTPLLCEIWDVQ
Chain of Estrogen receptor (Homo sapiens) (P03372 whole entry, looked up): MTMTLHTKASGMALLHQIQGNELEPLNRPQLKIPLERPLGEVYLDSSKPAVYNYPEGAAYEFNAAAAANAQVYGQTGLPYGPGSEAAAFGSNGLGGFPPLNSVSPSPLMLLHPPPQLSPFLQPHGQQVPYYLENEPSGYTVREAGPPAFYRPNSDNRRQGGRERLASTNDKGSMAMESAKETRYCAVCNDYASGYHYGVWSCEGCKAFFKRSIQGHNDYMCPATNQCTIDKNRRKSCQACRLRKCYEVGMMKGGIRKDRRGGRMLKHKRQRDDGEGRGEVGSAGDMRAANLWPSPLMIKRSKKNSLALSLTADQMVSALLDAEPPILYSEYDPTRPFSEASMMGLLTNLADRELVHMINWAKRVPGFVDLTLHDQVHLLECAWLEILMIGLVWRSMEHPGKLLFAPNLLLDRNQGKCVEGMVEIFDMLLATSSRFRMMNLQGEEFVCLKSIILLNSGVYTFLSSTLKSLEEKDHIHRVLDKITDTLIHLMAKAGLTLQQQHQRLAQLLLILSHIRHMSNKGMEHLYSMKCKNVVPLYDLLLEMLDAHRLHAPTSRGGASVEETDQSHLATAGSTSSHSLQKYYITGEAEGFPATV
Chain of Vitamin D3 receptor (Homo sapiens) (P11473 whole entry, looked up): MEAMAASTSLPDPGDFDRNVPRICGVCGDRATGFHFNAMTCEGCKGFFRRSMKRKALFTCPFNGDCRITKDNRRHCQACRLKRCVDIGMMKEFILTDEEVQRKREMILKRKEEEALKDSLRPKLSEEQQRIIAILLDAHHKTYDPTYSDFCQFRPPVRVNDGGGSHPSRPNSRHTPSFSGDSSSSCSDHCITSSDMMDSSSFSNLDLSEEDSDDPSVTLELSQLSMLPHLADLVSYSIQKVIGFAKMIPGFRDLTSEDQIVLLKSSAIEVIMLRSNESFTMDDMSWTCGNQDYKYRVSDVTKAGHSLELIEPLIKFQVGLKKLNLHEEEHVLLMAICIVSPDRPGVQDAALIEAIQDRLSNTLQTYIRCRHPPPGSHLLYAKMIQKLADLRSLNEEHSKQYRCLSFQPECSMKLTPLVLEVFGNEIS

CCOP(=S)(OCC)SCCSCC
inactive: Potency [1] | Potency [2] | Potency [3] | Potency [4] | Potency [5] | activation [6] 13.6% | outcome [7] | outcome [8] | outcome [10] | Potency [11] | Potency [12] | activation [13] -0.799% and -0.139% | activation [14] 1.01% and -2.18%
-12.4% and 3.79%: max response [9]

O=[N+]([O-])CCO
inactive: Potency [1] | Potency [2] | Potency [4] | Potency [5] | Potency [15] | activation [6] -6.62% | outcome [7] | Potency [11] | activation [13] -0.859% | activation [14] -2.02%

Oc1cc(Cl)cc(Cl)c1
inactive: Potency [1] | Potency [16] | Potency [2] | Potency [3] | Potency [4] | Potency [5] | Potency [15] | activation [6] 6.41% | outcome [7] | outcome [8] | Potency [17] | outcome [18] | activation [19] 1.86% | activation [13] 0.715% | activation [14] 1.21%

CCOS(C)(=O)=O
inactive: Potency [1] | Potency [16] | Potency [3] | Potency [4] | activation [20] 1.7% | outcome [8] | outcome [10] | outcome [18] | activation [19] -2.6% | activation [13] 0.8% | activation [14] 0.384%
-10.7%: max response [9]

ClC(Cl)Br
-6.86%: max response [9]
inactive: Potency [1] | Potency [16] | Potency [2] | Potency [3] | Potency [5] | Potency [15] | activation [6] -5.41% | outcome [7] | outcome [8] | outcome [10] | Potency [17] | outcome [18] | Potency [11] | activation [13] -1.16% | activation [14] 0.136%

C=CCCC#N
inactive: Potency [16] | Potency [2] | Potency [4] | Potency [5] | Potency [15] | activation [20] -0.315% | activation [6] -1.36% | outcome [8] | outcome [18] | activation [19] -2.14% | activation [13] 0.189%

Cc1ccccc1[N+](=O)[O-]
inactive: Potency [1] | Potency [16] | Potency [2] | Potency [4] | Potency [5] | Potency [15] | outcome [7] | outcome [8] | outcome [10] | Potency [17] | outcome [18] | Potency [11] | activation [13] 3.11% | activation [14] -1.35%
-51%: max response [9]

CNC(=O)O/N=C/C(C)(C)S(C)=O (stereo not drawn)
8.11% and 9.71%: max response [9]
inactive: Potency [16] | Potency [2] | Potency [3] | Potency [4] | Potency [5] | Potency [15] | activation [20] -0.355% and 3.36% | activation [6] 15.3% and 5.05% | outcome [7] | outcome [8] | outcome [10] | Potency [17] | outcome [18] | activation [19] -0.482% and 5.01% | activation [13] -0.721% and -0.0233%

Cc1ccc([N+](=O)[O-])cc1
inactive: Potency [16] | Potency [2] | Potency [4] | Potency [5] | Potency [15] | outcome [7] | outcome [8] | outcome [10] | Potency [17] | outcome [18] | Potency [11] | activation [19] -4.73%
22.5%: max response [9]

O=C(Cl)c1ccccc1F
inactive: Potency [4] | Potency [5] | Potency [15] | activation [20] 2.29% | outcome [8] | outcome [10] | Potency [11] | activation [19] -0.282% | activation [14] 4.83%
-9.33%: max response [9]

CCOC(=O)CC(SP(=O)(OC)OC)C(=O)OCC (stereo not drawn)
active: Potency [12] 42.2 µM
inactive: Potency [16] | Potency [2] | Potency [3] | Potency [4] | Potency [5] | activation [20] -1.01% and 1.76% | activation [6] 2.95% | outcome [7] | outcome [8] | Potency [11] | activation [13] -1.06% and 1.21% | activation [14] 1.9% and 4.95%

C=C(Cl)CSC(=S)N(CC)CC
inactive: Potency [16] | Potency [2] | Potency [3] | activation [20] 1.19% | outcome [8] | outcome [10] | Potency [17] | outcome [18] | Potency [11] | activation [19] -1.91% | activation [13] -0.634% | activation [14] 0.101%
-17.2%: max response [9]

O=NN1CCCCC1
inactive: Potency [1] | Potency [2] | Potency [3] | Potency [4] | Potency [5] | outcome [7] | outcome [8] | outcome [10] | outcome [18] | Potency [11] | Potency [12] | activation [19] -2.94% | activation [13] -0.849% | activation [14] 1.05%
-27.9%: max response [9]
